Compound activity as filed in PubChem.
Compounds with a hit are over-represented: about 2.8% of the library has one in this group of screens.
DAGLB inhibitor: DAGLB lipase inhibitors, primary screen, biochemical, fluorescence, HTS; 0.059% of 340,000 active; Diacylglycerol lipase-beta (Homo sapiens), Q8NCG7; inhibition, % at 5.17 µM; HEK293T DAGLB membrane lysate, EnzChek fluorogenic substrate; in the data active = inhibition above about 34%
PAFAH1B2 FP inh: PAFAH1B2 enzyme inhibitors, primary screen, biochemical, fluorescence polarization, human; 1.2% of 340,000 active; inhibition, % at 3.39 µM; recombinant PAFAH1B2, FP-rhodamine activity probe;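 active = inhibition above the mean of all tested compounds plus 3 SD, cut at about 24% in these data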
Target sequence (P68402 whole entry, looked up): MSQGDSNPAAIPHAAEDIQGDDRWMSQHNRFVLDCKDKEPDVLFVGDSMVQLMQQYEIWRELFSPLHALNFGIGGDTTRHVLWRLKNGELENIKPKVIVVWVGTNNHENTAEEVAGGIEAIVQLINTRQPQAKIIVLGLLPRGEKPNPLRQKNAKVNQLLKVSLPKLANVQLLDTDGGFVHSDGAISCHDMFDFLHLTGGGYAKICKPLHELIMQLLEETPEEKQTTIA
pPAFAH inh: pPAFAH enzyme inhibitors, primary screen, biochemical, fluorescence polarization, human. Platelet-activating factor acetylhydrolase (Homo sapiens), Q13093. recombinant pPAFAH, FP-rhodamine probe fluorescence polarization. inhibition, % at 3.39 µM. 1.5% of 330,000 active;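 active = inhibition above the mean inhibition across the screen plus 3 SD, cut at about 25% in these data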;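 also: inhibitors block binding of the rhodamine activity-based probe so polarization drops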
PAFAH1B3 FP inh: PAFAH1B3 enzyme inhibitors, primary screen, biochemical, fluorescence polarization, human. Platelet-activating factor acetylhydrolase IB subunit alpha1 (Homo sapiens), Q15102. recombinant PAFAH1B3, FP-rhodamine probe. inhibition, % at 3.39 µM. 0.28% of 340,000 active;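 active = inhibition above the screen-wide average of all tested compounds plus 3 SD, cut at about 25% in these data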
Target sequence (Q15102 whole entry, looked up): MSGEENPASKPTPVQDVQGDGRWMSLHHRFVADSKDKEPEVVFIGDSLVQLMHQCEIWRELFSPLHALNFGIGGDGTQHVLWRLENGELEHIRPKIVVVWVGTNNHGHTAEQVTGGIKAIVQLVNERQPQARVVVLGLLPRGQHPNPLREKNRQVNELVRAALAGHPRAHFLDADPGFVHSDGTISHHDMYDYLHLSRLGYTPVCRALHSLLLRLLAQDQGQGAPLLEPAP
HTRA1 inhibitor: HTRA1 serine protease inhibitors, primary screen, biochemical, fluorescence polarization, HTS; recombinant HTRA1, FP-rhodamine activity-based probe; inhibition, % at 5.96 µM; 0.5% of 340,000 active; in the data active = inhibition above about 36%
PAFAH2 inh: PAFAH2 enzyme inhibitors, primary screen, biochemical, fluorescence polarization, human | Platelet-activating factor acetylhydrolase 2, cytoplasmic (Homo sapiens), Q99487 | recombinant PAFAH2, FP-rhodamine activity probe | inhibition, % at 3.39 µM | 0.99% of 340,000 active | AID 492956, 2010;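 active = inhibition above the mean over all tested compounds plus 3 SD, cut at about 30% in these data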;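 also: inhibitors block probe labeling of enzyme so polarization drops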
A number is an active result.

For COc1ccc(NS(=O)(=O)c2cccc(-c3nnc(-c4ccccc4)o3)c2)cc1 the results were DAGLB inhibitor inactive, PAFAH1B2 FP inh inactive, pPAFAH inh 30, PAFAH1B3 FP inh inactive, HTRA1 inhibitor inactive and PAFAH2 inh inactive.
`CS(=O)(=O)N(CC(=O)NCCSc1ccc(Cl)cc1)c1ccc2c(c1)OCO2` gave DAGLB inhibitor inactive, PAFAH1B2 FP inh 25, pPAFAH inh inactive, PAFAH1B3 FP inh inactive, HTRA1 inhibitor inactive and PAFAH2 inh inactive.
O=C(CCCc1ccccc1)Nc1cccc(C(=O)O)c1 was read as DAGLB inhibitor inactive, PAFAH1B2 FP inh 25.1, pPAFAH inh inactive, PAFAH1B3 FP inh inactive, HTRA1 inhibitor inactive and PAFAH2 inh inactive.
For Cc1cc(C(=O)COC(=O)C2=NN(c3ccccc3)C(=O)CC2)c(C)n1CC(F)(F)F the results were DAGLB inhibitor inactive, PAFAH1B2 FP inh inactive, pPAFAH inh inactive, PAFAH1B3 FP inh inactive, HTRA1 inhibitor inactive and PAFAH2 inh inactive.
For CC(C(=O)O)N(C(=O)c1ccccc1)c1ccc(F)cc1 (stereo not drawn) the results were DAGLB inhibitor inactive, PAFAH1B2 FP inh 29, pPAFAH inh inactive, PAFAH1B3 FP inh inactive, HTRA1 inhibitor inactive and PAFAH2 inh inactive.
For Cc1ccc(NCC(=O)N=Nc2c(O)[nH]c3ccc([N+](=O)[O-])cc23)cc1 the results were pPAFAH inh 25.
`CN(C(=O)COC(=O)C12CC3CC(CC(Cl)(C3)C1)C2)C1(C#N)CCCCC1` gave DAGLB inhibitor inactive, PAFAH1B2 FP inh 24, pPAFAH inh inactive, PAFAH1B3 FP inh inactive, HTRA1 inhibitor inactive and PAFAH2 inh inactive.
`COc1cc2c(cc1OC)-c1cc(Nc3ccccc3)nc(=O)n1CC2` gave DAGLB inhibitor inactive, PAFAH1B2 FP inh inactive, pPAFAH inh inactive, PAFAH1B3 FP inh inactive, HTRA1 inhibitor inactive and PAFAH2 inh inactive.
Screening CCN(C[C@H]1N[C@@](Cc2ccccc2)(C(=O)OC)[C@H]2C(=O)N(C)C(=O)[C@@H]12)C(=O)Nc1ccccc1 returned DAGLB inhibitor inactive, PAFAH1B2 FP inh inactive, pPAFAH inh inactive, PAFAH1B3 FP inh inactive, HTRA1 inhibitor inactive and PAFAH2 inh inactive.
CC(=O)N1c2ccc(S(=O)(=O)NCCc3ccc(Cl)cc3)cc2CC1C (stereo not drawn) was read as DAGLB inhibitor inactive, PAFAH1B2 FP inh inactive, pPAFAH inh 30, PAFAH1B3 FP inh inactive, HTRA1 inhibitor inactive and PAFAH2 inh inactive.
Screening Cc1ccc(-c2cc(-c3ccc(Cl)cc3)c(C#N)c(N)n2)o1 returned DAGLB inhibitor inactive, PAFAH1B2 FP inh inactive, pPAFAH inh 25, PAFAH1B3 FP inh inactive, HTRA1 inhibitor inactive and PAFAH2 inh inactive.
For Cc1cc(=O)[nH]c(SCc2ccccc2)n1 the results were DAGLB inhibitor inactive, PAFAH1B2 FP inh inactive, pPAFAH inh inactive, PAFAH1B3 FP inh inactive, HTRA1 inhibitor inactive and PAFAH2 inh inactive.
CCOc1cc(/C=N/N=C2/NC(=O)C(CC(=O)O)S2)ccc1OCc1ccc(Cl)cc1Cl (stereo not drawn) was read as DAGLB inhibitor inactive, PAFAH1B2 FP inh inactive, pPAFAH inh 26, PAFAH1B3 FP inh inactive, HTRA1 inhibitor inactive and PAFAH2 inh inactive.
`Cc1ccccc1NS(=O)(=O)c1ccc(C(=O)NCC(c2ccco2)N2CCCCC2)cc1` (stereo not drawn) gave DAGLB inhibitor inactive, PAFAH1B2 FP inh inactive, pPAFAH inh 33.5, PAFAH1B3 FP inh inactive, HTRA1 inhibitor inactive and PAFAH2 inh inactive.
OC(CN1CCN(c2ccccc2F)CC1)c1ccc(F)cc1 (stereo not drawn) was read as DAGLB inhibitor inactive, PAFAH1B2 FP inh inactive, pPAFAH inh inactive, PAFAH1B3 FP inh inactive, HTRA1 inhibitor inactive and PAFAH2 inh inactive.
`COc1ccc(CNC(=S)NCc2ccc(Cl)cc2)cc1OC` gave DAGLB inhibitor inactive, PAFAH1B2 FP inh inactive, pPAFAH inh inactive, PAFAH1B3 FP inh inactive, HTRA1 inhibitor inactive and PAFAH2 inh inactive.
`CC/C(=N\Nc1ccnc2cc(Cl)ccc12)c1ccc(O)cc1` gave DAGLB inhibitor inactive, PAFAH1B2 FP inh inactive, pPAFAH inh inactive, PAFAH1B3 FP inh inactive, HTRA1 inhibitor inactive and PAFAH2 inh inactive.
For O=C(O)c1ccccc1/C=N/NC(=O)c1cc(-c2ccco2)nc2ccccc12 the results were DAGLB inhibitor inactive, PAFAH1B2 FP inh inactive, pPAFAH inh 32, PAFAH1B3 FP inh inactive, HTRA1 inhibitor inactive and PAFAH2 inh inactive.
For C=CCn1c(SCC#N)nc2c(c1=O)C(C)(C)Cc1ccccc1-2 the results were DAGLB inhibitor inactive, PAFAH1B2 FP inh 25, pPAFAH inh inactive, PAFAH1B3 FP inh inactive, HTRA1 inhibitor inactive and PAFAH2 inh inactive.
Screening O=c1ccc2cc3c([nH]c4ccc(Br)cc43)oc-2c1O returned DAGLB inhibitor 43, PAFAH1B2 FP inh 42, pPAFAH inh 79, PAFAH1B3 FP inh 45, HTRA1 inhibitor 62 and PAFAH2 inh 52.
Screening O=c1[nH]c2c(c(=O)[nH]1)CCC2 returned DAGLB inhibitor inactive, PAFAH1B2 FP inh inactive, pPAFAH inh inactive, PAFAH1B3 FP inh inactive, HTRA1 inhibitor inactive and PAFAH2 inh inactive.
For Cc1cccc(CC(=O)Nc2ccc(C(=O)N3CCOCC3)cc2)c1 the results were DAGLB inhibitor inactive, PAFAH1B2 FP inh inactive, pPAFAH inh inactive, PAFAH1B3 FP inh inactive, HTRA1 inhibitor inactive and PAFAH2 inh inactive.
Screening Cc1cc(C)cc(OCC(=O)OCC(=O)NC2CCCCCCC2)c1 returned DAGLB inhibitor inactive, PAFAH1B2 FP inh inactive, pPAFAH inh inactive, PAFAH1B3 FP inh inactive, HTRA1 inhibitor inactive and PAFAH2 inh inactive.
Screening COC(=O)c1c(NC(=O)C2C3CCC(O3)C2C(=O)O)sc2c1CCCCCC2 (stereo not drawn) returned DAGLB inhibitor inactive, PAFAH1B2 FP inh 50.5, pPAFAH inh inactive, PAFAH1B3 FP inh inactive, HTRA1 inhibitor inactive and PAFAH2 inh inactive.
Screening O=C(COC(=O)c1cc(S(=O)(=O)N2CCCC2)ccc1O)Nc1ccccc1Br returned DAGLB inhibitor inactive, PAFAH1B2 FP inh inactive, pPAFAH inh inactive, PAFAH1B3 FP inh inactive, HTRA1 inhibitor inactive and PAFAH2 inh 49.
OCC[C@H]1C[C@@H](O)[C@H](O)[C@@]2(CCCCO2)O1 was read as DAGLB inhibitor inactive, PAFAH1B2 FP inh inactive, pPAFAH inh inactive, PAFAH1B3 FP inh inactive, HTRA1 inhibitor inactive and PAFAH2 inh inactive.
`Cc1ccc(C)c(NS(=O)(=O)c2ccc(OCC(=O)NCC3CCCO3)cc2)c1` (stereo not drawn) gave DAGLB inhibitor inactive, PAFAH1B2 FP inh inactive, pPAFAH inh 28, PAFAH1B3 FP inh inactive, HTRA1 inhibitor inactive and PAFAH2 inh inactive.
`CC1CCCN(C(=O)CN(C)S(=O)(=O)c2ccc3c(c2)c(=O)n(C)c(=O)n3C)C1` (stereo not drawn) gave DAGLB inhibitor inactive, PAFAH1B2 FP inh inactive, pPAFAH inh inactive, PAFAH1B3 FP inh inactive, HTRA1 inhibitor inactive and PAFAH2 inh inactive.
